According to PubChem BioAssay (NCATS):
Inconclusive results are not listed. Active and inactive are the calls of the source. Unless noted, calls follow the shape of the dose curve; as a rule, active = well fitted curve in the direction sought with a large enough effect; inconclusive = small, poorly fitted or top-dose-only effect, or another doubt; inactive = no such curve, though single readings can be large; an effect the other way counts as inactive or inconclusive.

What was measured:
[1] = Confirmation and Secondary Assay for Modulators of Hemoglobin Beta Chain Splicing at IVS2 654 locus (AID 910);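 also: per-well total GFP intensity by laser scanning cytometry after 2-day treatment; % of control where 0% means no effect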
Summary of the method: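 HeLa cells stably carrying EGFP interrupted by mutant beta-globin IVS2-654 intron (CMV-driven) were treated with compound for 2 days at 37C; corrected splicing was scored as total peak GFP intensity per well (488 nm excitation, 500-520 nm emission).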

[2] = qHTS Assay for Identification of Small Molecule Agonists for Thrombopoietin (TPO) Signaling Pathway (AID 917); also: % is scaled to controls: 0 for no effect and ±100 for the full control effect
Summary of the method: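 Murine Ba/F3 cells stably expressing human TPO receptor and a Glycoprotein IIb promoter–luciferase reporter were IL-3-starved overnight, then treated with compounds plus TPO (26 pM final, its EC50) for 24 hrs at 37 C; luminescence was read.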

[3] = Confirmation and Secondary Assay for Modulators of Hemoglobin Beta Chain Splicing at IVS2 705 locus (AID 930);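 also: HeLa cells stably expressing the EGFP-705 splicing reporter; GFP fluorescence per well restored by corrected splicing of the IVS2-705 intron in EGFP; series mostly up to about 46 µM; % of control where 0% means no effect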
Summary of the method: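 HeLa EGFP-705 reporter; 500 cells/well, o/n 37C 5% CO2; cpd 2 d; 488 ex/500-520 em laser scan; total peak GFP intensity/well. Ref: 500 nM […] antisense PNA.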

[4] = biological target: Muscarinic acetylcholine receptor M1 (Rattus norvegicus) (UniProt P08482); assay: qHTS Assay for Antagonists of Acetylcholine Muscarinic M1 Receptor: Kinetic Measurement of Intracellular Calcium Response (AID 943);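 also: Fluo-4 calcium signal as peak divided by basal fluorescence over 4 min; series mostly up to about 35 µM; nearly all actives have a fitted effect of over 75% in size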
Summary of the method: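 Rat M1-CHO cells, 2000/well, overnight → Fluo-4 no-wash dye with probenecid, 1 h 37C → compound 10 min, room temp → basal read 6 s → carbachol EC80 (100 nM) → 4 min kinetic read; peak/basal.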

[5] = biological target: Muscarinic acetylcholine receptor M1 (Rattus norvegicus) (UniProt P08482); assay: qHTS Assay for Antagonists of Acetylcholine Muscarinic M1 Receptor: Measurement of IP-One Response (AID 944); also: nearly all actives have a fitted effect of over 75% in size
Summary of the method: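 M1-CHO (rat), 2000 cells/well, overnight recovery; cpd 10 min; carbachol EC80 (200 nM), 30 min, HEPES buffer + 50 mM LiCl pH 7.4; IP-One HTRF, Ex 337, Em 620/665 nm.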

[6] = biological target: Pyruvate kinase (Leishmania mexicana) (UniProt Q27686); assay: qHTS Validation Assay for Inhibitors of Leishmania Mexicana Pyruvate Kinase (AID 945);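 also: 0% = DMSO only neutral control wells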
Summary of the method: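 Substrate mix (0.5 mM PEP, 0.1 mM ADP, 7 mM MgCl2, 50 mM KCl, pH 7.2 imidazole) received compound by pin tool, then 0.2 nM LmPYK E451W. After 1 h at room temperature, PKLight was added and luminescence measured.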

[7] = biological target: Pyruvate kinase PKM (Homo sapiens) (UniProt P14618); assay: qHTS Assay for Activators of Human Muscle Pyruvate Kinase (AID 954; active = well fitted curve in the direction sought with a large enough effect, not every such curve was filed as active;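 also: 0% = uninhibited enzyme and -100% = no enzyme or full thiadiazolimine inhibition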)
Summary of the method: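 Reaction: 0.1 nM purified PKM2 with 0.5 mM phosphoenolpyruvate and 0.1 mM ADP, room temperature, 1 h. Readout: luciferase-based ATP luminescence after stop reagent. Activators judged against a 0.3 nM enzyme column.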

[8] = Cell Viability - LYMP2-001 (AID 921);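 also: series mostly up to about 92 µM; 0% = DMSO only and full inhibition = tetraoctylammonium bromide control wells; nearly all actives have a fitted effect of over 70% in size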
Summary of the method: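 Human lymphoblastoid cells (Coriell), 2500 per well, were preincubated 5 hr at 37 C, then exposed to compounds in complete medium for 24 hr at 37 C. Cellular ATP was read by CellTiter-Glo luminescence; AC50 from Hill fits of concentration-response data.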

[9] = MultiTox-Fluor Cytotoxicity Assay - LYMP1-001 - Dead Cells (AID 946)
Summary of the method: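 Seed 2500 LYMP1-001 cells/well, incubate 5 hr at 37 C; add compound, 16 hr at 37 C; add MultiTox-Fluor reagent, 60 min RT; read dead-cell fluorescence Ex/Em=485/520. Normalize to DMSO and 15 uM tetraoctylammonium bromide.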

[10] = MultiTox-Fluor Cytotoxicity Assay - LYMP1-001 - Live Cells (AID 947);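 also: 0% = DMSO only and full inhibition = tetraoctylammonium bromide control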
[11] = Cell Viability - LYMP1-002 - Assay at 16 hr (AID 948);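 also: 0% = DMSO alone and full effect = 92 µM tetraoctylammonium bromide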
Summary of the method: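 Human lymphoblastoid cells (LYMP1-002), 2500/well, were preincubated 5 hr at 37 C, then exposed to compounds for 16 hr at 37 C in complete medium. Cellular ATP was read by CellTiter-Glo luminescence after 30 min at room temperature; AC50 from Hill fits.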

[12] = MultiTox-Fluor Cytotoxicity Assay - LYMP1-002 - Live Cells (AID 955); also: % is scaled to controls: 0 for no effect and ±100 for the full control effect
Summary of the method: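 Read-out is live-cell protease activity (cell-permeant GF-AFC substrate, fluorescence Ex/Em=405/510), where a decrease indicates acute toxicity. Human lymphoblastoid cells were treated 16 hours at 37 C in a concentration series, and AC50 values came from standard Hill modelling.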

[13] = MultiTox-Fluor Cytotoxicity Assay - LYMP1-002 - Dead Cells (AID 960); also: nearly all actives have a fitted effect of over 60% in size
Summary of the method: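 LYMP1-002 cells 2500/well; 5 hr 37 C pre-incubation; compound 16 hr 37 C; MultiTox-Fluor reagent 60 min RT; dead-cell fluor Ex/Em 485/520. Norm. to DMSO (0%) vs 15 uM tetraoctylammonium bromide (100%); Hill AC50.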

[14] = MultiTox-Fluor Cytotoxicity Assay - LYMP1-003 - Dead Cells (AID 961); also: nearly all actives have a fitted effect of over 70% in size
Summary of the method: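 LYMP1-003 lymphoblastoid, 2500 cells/well, 5 hr settle then 16 hr cpd at 37 C; MultiTox-Fluor reagent 60 min RT; Ex/Em 485/520 dead-cell signal; norm. DMSO = 0%, 15 uM tetraoctylammonium bromide = 100%; Hill AC50.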

[15] = MultiTox-Fluor Cytotoxicity Assay - LYMP1-003 - Live Cells (AID 962);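 also: 0% = DMSO only and full loss = 92 µM tetraoctylammonium bromide; cytotoxic hits lower the live-cell protease signal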
Summary of the method: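 qHTS, 1536-well; 2500 cells/well LYMP1-003; 5 hr 37 C settle; cpd 16 hr 37 C; MultiTox-Fluor reagent 60 min RT; live-cell protease fluor. 405/510; Hill-fit AC50; tetraoctylammonium bromide pos. ctrl.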

[16] = Cell Viability - LYMP1-003 - Assay at 24 hr (AID 963);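 also: plate controls were DMSO only for no effect and tetraoctylammonium bromide positive control for full effect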
Summary of the method: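 Cells seeded at 2500/well, 5 hr at 37 C; compounds added; 24 hr at 37 C; CellTiter-Glo added, 30 min room temperature; luminescence read. Decrease in ATP taken as cytotoxicity, AC50 from Hill modelling.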

[17] = Cell Viability - LYMP1-003 - Assay at 40 hr (AID 964); also: series mostly up to about 92 µM; % is scaled to controls: 0 for no effect and ±100 for the full control effect; nearly all actives have a fitted effect of over 60% in size
Summary of the method: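 Cells were seeded at 2500 per well and incubated 5 hr at 37 C. Compounds were added across a concentration series and left 40 hr at 37 C. CellTiter-Glo was added for 30 min at room temperature before luminescence reading.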

[18] = Cell Viability - LYMP2-003 (AID 965);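 also: cells exposed to compounds for 24 h before reading; 0% = DMSO only and full effect = 92 µM tetraoctylammonium bromide; nearly all actives have a fitted effect of over 50% in size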
Summary of the method: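 Human lymphoblastoid cells (2500/well) were pre-incubated 5 hr at 37 C, then exposed to compounds over a concentration range for 24 hr at 37 C. Intracellular ATP was read by CellTiter-Glo luminescence; AC50 came from Hill-equation fits.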

[19] = Cell Viability - LYMP2-004 (AID 966);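 also: plate controls were DMSO only for no effect and tetraoctylammonium bromide control for full effect; nearly all actives have a fitted effect of over 65% in size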
Summary of the method: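 Cells seeded 2500/well, rested 5 hr at 37 C, dosed across a concentration series, incubated 24 hr at 37 C, then CellTiter-Glo added for 30 min at room temperature and luminescence read. Hill fitting gave AC50.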

[20] = qHTS Assay for Identification of Small Molecule Agonists for Hypoxia Response Element Signaling Pathway (AID 914; active = well fitted activation curve with a large enough effect in the signal ratio, with a control signal flat, not every such curve was filed as active; the % refers to the signal ratio; also: % of control where 0% means no effect); conditions: ME-180 (cervical carcinoma) HRE-bla reporter, beta-lactamase ratio, CoCl2, 17 h; active compounds read high
Summary of the method: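 Read-out: CCF4 FRET ratio of 460nm to 530nm emission (excitation 405nm) after 2.5 hours at room temperature, taken from HRE-bla ME-180 cells that had been exposed to compound and EC50 CoCl2 for 17 hours.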

Measured: activation

Muscarinic acetylcholine receptor M1 (Rattus norvegicus), sequence (P08482 whole entry, looked up): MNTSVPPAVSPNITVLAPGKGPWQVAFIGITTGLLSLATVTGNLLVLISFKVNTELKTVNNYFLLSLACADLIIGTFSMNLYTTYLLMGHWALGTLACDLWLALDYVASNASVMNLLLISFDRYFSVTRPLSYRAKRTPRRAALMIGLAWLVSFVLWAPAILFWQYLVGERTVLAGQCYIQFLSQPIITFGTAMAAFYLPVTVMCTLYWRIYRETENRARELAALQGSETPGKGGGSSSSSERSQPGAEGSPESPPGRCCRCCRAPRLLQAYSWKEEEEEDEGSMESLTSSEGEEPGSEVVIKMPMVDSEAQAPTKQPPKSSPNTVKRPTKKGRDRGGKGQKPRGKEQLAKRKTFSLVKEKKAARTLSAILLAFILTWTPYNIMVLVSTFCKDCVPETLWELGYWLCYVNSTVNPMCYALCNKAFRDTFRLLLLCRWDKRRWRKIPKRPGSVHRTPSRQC
Pyruvate kinase PKM (Homo sapiens), sequence (P14618 whole entry, looked up): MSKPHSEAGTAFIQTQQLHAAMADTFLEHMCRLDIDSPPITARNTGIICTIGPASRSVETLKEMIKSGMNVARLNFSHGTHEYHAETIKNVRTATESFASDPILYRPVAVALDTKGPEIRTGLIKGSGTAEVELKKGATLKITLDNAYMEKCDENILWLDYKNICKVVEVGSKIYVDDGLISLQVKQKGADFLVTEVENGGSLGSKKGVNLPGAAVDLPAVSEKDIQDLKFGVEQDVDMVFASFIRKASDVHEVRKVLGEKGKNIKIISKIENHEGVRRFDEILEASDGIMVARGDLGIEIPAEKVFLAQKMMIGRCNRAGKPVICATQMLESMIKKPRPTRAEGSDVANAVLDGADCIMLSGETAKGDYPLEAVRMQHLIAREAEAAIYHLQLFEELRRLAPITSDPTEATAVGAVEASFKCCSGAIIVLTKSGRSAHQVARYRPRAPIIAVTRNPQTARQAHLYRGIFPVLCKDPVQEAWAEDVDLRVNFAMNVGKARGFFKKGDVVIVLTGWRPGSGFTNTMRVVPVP
Pyruvate kinase (Leishmania mexicana), sequence (Q27686 2-499 E452W): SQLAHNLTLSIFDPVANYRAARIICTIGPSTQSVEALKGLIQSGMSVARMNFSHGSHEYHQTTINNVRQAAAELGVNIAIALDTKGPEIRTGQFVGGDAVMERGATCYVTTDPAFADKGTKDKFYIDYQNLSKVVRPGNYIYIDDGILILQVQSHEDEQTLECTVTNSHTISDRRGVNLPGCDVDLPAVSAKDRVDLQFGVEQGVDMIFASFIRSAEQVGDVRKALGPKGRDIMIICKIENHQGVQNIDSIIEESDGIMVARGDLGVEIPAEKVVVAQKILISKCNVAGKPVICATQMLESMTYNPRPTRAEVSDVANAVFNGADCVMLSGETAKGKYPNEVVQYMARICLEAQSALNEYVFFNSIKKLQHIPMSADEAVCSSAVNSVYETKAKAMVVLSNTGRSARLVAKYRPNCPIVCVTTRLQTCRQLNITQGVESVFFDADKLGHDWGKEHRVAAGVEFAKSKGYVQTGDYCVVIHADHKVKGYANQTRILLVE

CN1C(C)(C)CCCC1(C)C
inactive: [1] | [2] | [3] | [4] | [5] | [6] | [7]

NS(=O)(=O)c1cc2c(cc1C(F)(F)F)NCNS2(=O)=O
inactive: [1] | [3]

O=C(CCBr)N1CCN(C(=O)CCBr)CC1
inactive: [1] | [3]

C[n+]1ccccc1/C=N/O
inactive: [1] | [3]

O=C(O)CCCCC1CCSS1 (stereo unspecified)
not listed: [2] | [4] | [5] | [6] | [7] | [20]
inactive: all other assays above

C=CCSCC1Nc2cc(Cl)c(S(N)(=O)=O)cc2S(=O)(=O)N1 (stereo unspecified)
inactive: [1] | [3]

Nc1ccc(C(=O)Oc2ccccc2)c(O)c1
inactive: [1] | [3]

NC(=O)NC1NC(=O)NC1=O (stereo unspecified)
inactive: [1] | [3]

Cn1c(=O)c2c(ncn2CCO)n(C)c1=O
inactive: [1] | [3]

Cc1ccsc1/C=C/C1=NCCCN1C
inactive: [1] | [3]

O=C(Cn1ccnc1[N+](=O)[O-])NCCO
inactive: [1] | [3]

CCS(=O)(=O)CCn1c([N+](=O)[O-])cnc1C
inactive: [1] | [3]

CC(=O)Nc1cccc(O)c1
not listed: [2] | [4] | [5] | [6] | [7] | [20]
inactive: all other assays above

NC(=O)c1ccc([N+](=O)[O-])cc1Cl
inactive: [1] | [3]

NCc1ccc(S(N)(=O)=O)cc1
inactive: [1] | [3]

CNCc1ccccc1
inactive: [1] | [3]

Nc1ccc(S(=O)(=O)c2ccc(N)cc2)cc1
not listed: [2] | [4] | [5] | [6] | [7] | [20]
inactive: all other assays above

Cc1cccc(C(=O)O)c1O
inactive: [1] | [3]

CC(=O)Nc1ccccc1
not listed: [2] | [4] | [5] | [6] | [7] | [20]
inactive: all other assays above

CCCCOC(=O)c1ccc(N)cc1
not listed: [2] | [4] | [5] | [6] | [7] | [20]
inactive: all other assays above

O=c1[nH]cnc2nc[nH]c12
inactive: [1] | [3]

Cc1cc(=O)[nH]c(=S)[nH]1
not listed: [2] | [4] | [5] | [6] | [7] | [20]
inactive: all other assays above

O=C(O)c1ccccc1C(=O)Nc1ccc(S(=O)(=O)Nc2nccs2)cc1
inactive: [1] | [3]

O=C(O)c1ccccc1OP(=O)(O)O
inactive: [1] | [3]

CC(=O)NS(=O)(=O)c1ccc(N)cc1
not listed: [2] | [4] | [5] | [6] | [7] | [10] | [20]
inactive: all other assays above

CC(=O)OCC(COC(C)=O)OC(C)=O
not listed: [2] | [4] | [5] | [6] | [7] | [20]
inactive: all other assays above

Cc1cc(C)nc(NS(=O)(=O)c2ccc(N)cc2)n1
inactive: [1] | [20] -4.03% | [8] | [3] | [9] | [10] | [11] | [12] | [13] | [14] | [15] | [16] | [17] | [18] | [19]

Cc1c(NC(=O)c2cccnc2)c(=O)n(-c2ccccc2)n1C
inactive: [1] | [3]

CCOC(N)=O
inactive: [1] | [3]

CCCCC1(COC(=O)CCC(=O)O)C(=O)N(c2ccccc2)N(c2ccccc2)C1=O
inactive: [1] | [3]

CN1CCCN=C1COC(=O)C(O)(c1ccccc1)C1CCCCC1 (stereo unspecified)
inactive: [1] | [3]

Cc1cccc(Nc2ccccc2C(=O)O)c1C
inactive: [1] | [3]

CC1CC(OC(=O)c2ccccc2O)CC(C)(C)C1 (stereo unspecified)
not listed: [2] | [4] | [5] | [6] | [7] | [20]
inactive: all other assays above
